# This is part of a sample that, as a whole, favours compounds with a hit. Of some 83,000 tested, about 20% had one in any assay.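 Single-concentration screen, 48 h exposure, 96-well plates. Endpoint: percent growth. Below 10 = active.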 Calls of active or inactive are those of the source.
# Tested on: MDA-MB-468 breast
# Experiment: NCI-60 one-dose screen, 48 h (100 = growth as untreated, 0 = no growth, -100 = all killed)
# Details: 10 µM unless noted
row,Structure (SMILES),growth
1,CCOC(=O)c1cc(C(=O)c2cc(OC)cc(OC)c2)n2ncc3ccccc3c12,8.22% (active)
2,COc1ccc(Cn2c(NCCCN(C)C)nc(=O)n(Cc3ccc(F)cc3)c2=O)cc1,85.8% (inactive)
3,COc1ccc2c(c1)C(c1c[nH]c3ccccc13)(c1c[nH]c3ccccc13)CCO2,35% (inactive)
4,COC(=O)c1ccc(=O)oc1,105% (inactive)
5,OC(COc1ccccc1Cl)CN1CCN(c2cccc(Cl)c2)CC1 (stereo not given),103% (inactive)
6,CCN1C(=O)N[C@H]2[C@@H]3NC(=O)c4ccc(Cl)n4[C@@H]3C[C@]21O,-6.44% (active)
7,C(=C\c1ccccc1)/CN1CCN(C(c2ccccc2)c2ccccc2)CC1,89.6% (inactive)
8,COc1ccc(Nc2ncccc2C(=O)NCc2cn(Cc3cc(OC)cc(OC)c3)nn2)cc1,103% (inactive)
9,CCCCCCCCCCCCCCNc1nc(CO)ncc1-c1ccc(C(F)(F)F)cc1,98.1% (inactive)
10,O=c1ccn(Cc2cn(-c3c4ccccc4nc4ccccc34)nn2)c(=O)[nH]1,-50.8% (active)
11,COc1c(N2CC3CCCNC3C2)c(F)cc2c(=O)c(C(=O)N/N=C/c3ccc4c(c3)OCO4)cn(C3CC3)c12 (stereo not given),63.1% (inactive)
12,COc1ccc(/C=C2\SC(=O)N(Cc3cc(=O)oc4ccc(OC)cc34)C2=O)cc1,46.6% (inactive)
13,COC(=O)c1c(C(=O)OC)c2n(CC(=O)Nc3cccc4cccnc34)c3ccccc3n2c1C(=O)c1ccc(C)cc1,98.6% (inactive)
14,NC(=O)c1c(NC(=O)c2ccc3ccccc3c2)sc2c1CCC(=O)C2,85.8% (inactive)
15,Cc1ccc(S(=O)(=O)n2cc(C(=O)C(=O)Nc3ccncc3)c3ccccc32)cc1,1.96% (active)
16,CC(C)(C)c1ccc(S(=O)(=O)O)s1,109% (inactive)
17,CCOC(=O)c1cnc2c(OC)ccc(OC)c2c1Cl,113% (inactive)
18,COC(=O)C(N)CSC(c1ccccc1)(c1ccccc1)c1ccccc1 (stereo not given),11.5% (inactive)
19,O=C1OC(c2ccccc2)=N/C1=C\c1ccccc1,92.4% (inactive)
20,COc1ccc(/C=N/C2=C(C#N)C(c3cccc(Cl)c3)c3c(ccc4ccccc34)O2)cc1 (stereo not given),3.32% (active)

row,Structure (SMILES),growth
1,COc1ccc(/C=N/C2=NNC(C)(c3ccccc3O)N2C(Cc2c[nH]c3ccccc23)C(=O)O)cc1 (stereo not given),-3.81% (active)
2,COc1ccc2c(c1)C(=O)/C(=C/c1cccnc1)CC2,100% (inactive)
3,C[C@H](NC(=O)c1c(N)nn2cccnc12)c1cc2cccc(C#Cc3cnn(C)c3)c2c(=O)n1-c1ccccc1,-21.2% (active)
4,Cc1[nH]n(-c2ccccc2)c(=O)c1C=NC(=S)C(N)=S,95.9% (inactive)
5,CC(=O)Nc1cccc(-c2ccc3c(c2)NC(=O)/C3=C\c2ccc[nH]2)c1,21.1% (inactive)
6,C=C1C(=O)O[C@H]2[C@H]1CC/C(COC(=O)NCc1ccc(Cn3c(=O)sn(CCCCC)c3=O)cc1)=C\CC[C@@]1(C)O[C@@H]21,3.66% (active)
7,Nc1c(C(=O)Nc2ccc(Cl)cc2)sc2nc(-c3cnccn3)cc(-c3cccs3)c12,82% (inactive)
8,O=c1cc(/C(=C2/C=CC=N2)c2ccc[nH]2)c2cc(Cl)ccc2o1,2.6% (active)
9,O=C1Nc2ccc(C(=O)O)c(O)c2C1=O,108% (inactive)
10,O=c1c2ccccc2cc2n1CCN=C2c1ccccc1,98.4% (inactive)
11,C=C(C)[C@@H]1CC[C@]2(C(=O)N=C=S)CC[C@]3(C)[C@H](CC[C@@H]4[C@@]5(C)CCC(=O)C(C)(C)[C@@H]5CC[C@]43C)[C@@H]12,11.2% (inactive)
12,CNc1ccc(-c2cc(=O)oc3ccc(Cl)cc23)cc1,39.5% (inactive)
13,CCN(CC)c1ccc(NC(C(=O)c2ccccc2)c2ccccc2)cc1 (stereo not given),1.41% (active)
14,COc1cnc2c(c1)C(=O)c1c-2n(CCCNCCN2CCOCC2)c(=O)c2cc([N+](=O)[O-])ccc12,-27% (active)
15,O=C(Nc1ccc(Cl)c(C(F)(F)F)c1)c1ccc(Nc2ccc(Cl)nn2)cc1,41.3% (inactive)
16,CCCCCCCCCCCCC1CCCC(C)C1 (stereo not given),111% (inactive)
17,C#C[C@]1(O)CC[C@H]2[C@@H]3CC=C4c5sc(Nc6cccc(C)n6)nc5CC[C@]4(C)[C@H]3CC[C@@]21C,35.7% (inactive)
18,O=C(CSc1ccc2nnc(-c3cccc(F)c3)n2n1)Nc1ccc2c(c1)OCO2,23% (inactive)
19,COc1ccc2[nH]cc(C3(c4c[nH]c5ccc(OC)cc45)C(=O)Nc4ccc(Cl)cc43)c2c1,97.7% (inactive)
20,CCN(CC)c1ccc(Nc2ccc(CC(=O)c3ccccc3)cc2)cc1,85.2% (inactive)
